# In the supplement of paper PMC6555819:
# What was measured:
# Assay in all cases: PBM binding z-score (relative to random genomic background probes); higher = stronger binding; sequences stand for … in GC…GCGATTGACAGCGTAGAATGAAGG
# [1] = tested on: PPARg:RXRa DBDmut IVT, anti-RXR (DBD mutation: RXRa K156A/R161A, NR concentration 270 nM, RXRa partner concentration 90 nM)
# In short: (§1)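 Each nuclear receptor dimer, without ligand, was incubated for 1 h on custom Agilent 4×180K protein-binding microarrays. Binding was detected with antibodies against each partner (one per run), and scanned fluorescence was regression-normalized. The binding z-scores are referenced to random human genomic background probes.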
# [2] = tested on: PPARg:RXRa IVT, anti-PPARg (NR concentration 270 nM, RXRa partner concentration 90 nM)
# In short: as §1
# [3] = tested on: PPARg DBDmut:RXRa IVT, anti-PPARg (DBD mutation: PPARg1 K132A/R137A, NR concentration 270 nM, RXRa partner concentration 90 nM)
# In short: as §1
# [4] = tested on: PPARg DBDmut IVT, anti-PPARg (DBD mutation: PPARg1 K132A/R137A, NR concentration 270 nM)
# In short: as §1
# [5] = tested on: PPARg homodimer (NR concentration 180 nM)
# In short: as §1
# [6] = tested on: PXR:RXRa (NR concentration 270 nM, RXRa partner concentration 90 nM)
# In short: as §1
# [7] = tested on: PXR homodimer (NR concentration 270 nM)
# In short: as §1
# [8] = tested on: RARa:RXR (NR concentration 270 nM, RXRa partner concentration 90 nM)
# In short: as §1
# [9] = tested on: RARa homodimer (NR concentration 270 nM)
# In short: as §1
# [10] = tested on: RARb:RXRa (NR concentration 270 nM, RXRa partner concentration 90 nM)
# In short: as §1
# [11] = tested on: RARb homodimer (NR concentration 270 nM)
# In short: as §1
# [12] = tested on: RARg:RXRa (NR concentration 270 nM, RXRa partner concentration 90 nM)
# In short: as §1
# [13] = tested on: RARg homodimer (NR concentration 270 nM)
# In short: as §1
# [14] = tested on: RXRa DBDmut IVT, anti-RXR (DBD mutation: RXRa K156A/R161A, NR concentration 90 nM)
# In short: as §1
# [15] = tested on: RXRa homodimer (NR concentration 180 nM)
# In short: as §1
# [16] = tested on: THRa:RXRa (NR concentration 90 nM, RXRa partner concentration 90 nM)
# In short: as §1
# [17] = tested on: THRa homodimer (NR concentration 90 nM)
# In short: as §1
# [18] = tested on: VDR homodimer (NR concentration 270 nM)
# In short: as §1
Sequence,PBM binding z-score [1],PBM binding z-score [2],PBM binding z-score [3],PBM binding z-score [4],PBM binding z-score [5],PBM binding z-score [6],PBM binding z-score [7],PBM binding z-score [8],PBM binding z-score [9],PBM binding z-score [10],PBM binding z-score [11],PBM binding z-score [12],PBM binding z-score [13],PBM binding z-score [14],PBM binding z-score [15],PBM binding z-score [16],PBM binding z-score [17],PBM binding z-score [18]
ATATGTAGGTTATGGGGTCATTCAGTTTGCGCAT,7.59,7.35,1.83,2.58,3.35,6.12,11.7,6.45,2.37,3.54,4.16,5.29,3.67,2.9,6.67,4.35,4.19,7.28
CCGAGTAGGTTACGGGGCATTCAGGCAACGGTGA,3.97,4.11,-0.288,-0.815,0.551,0.0878,-0.35,0.636,-0.584,1.5,1.11,1.02,1.07,-0.416,1.16,0.851,-0.136,0.121
AATACAAGGTCACTAGGCCAGAGTAGGTACGAAT,4.85,6.56,2.9,1.98,3.01,3.63,0.919,4.05,1.19,5.31,4.18,5.73,6.29,3.29,5.53,3.95,2.4,2.75
AGAATGAGGTTAAGATAAGGGAAACAGAATACAT,2.37,2.34,1.82,1.35,1.38,1.12,0.744,1.8,1.27,1.83,1.07,2.11,1.69,0.785,2.6,2.71,1.05,0.183
ATATGTAGGTTAAGGGTCATTTAGGTTGGTTCGC,7.27,7.94,3.6,3.31,3.63,5.37,2.03,5.61,2.42,3.61,4.09,4.79,3.29,2.35,6.16,3.72,1.76,3.97
ATATGTAGGTTACATCCAGGTCATTCAGGCTATG,7.73,7.59,2.75,2.95,2.59,3.82,4.54,3.35,1.06,2.53,3.23,3.8,2.4,1.19,2.91,4.23,3.46,2.88
GCAGACAGTTGAAACGCAGGTAACTCAGGGTGGC,-0.661,-0.74,-1.02,-0.586,-0.714,-0.372,-0.779,0.0801,-0.512,-0.0972,-0.639,0.0568,-0.397,-0.408,0.339,0.919,-0.565,-0.832
TCTTGTAGATCAATAGAGGTTAAGAAAGTGCGCT,1.96,1.06,0.946,0.475,0.36,2.86,0.0612,1.67,-0.172,0.91,1.1,0.791,0.296,0.705,1.28,2.07,-0.31,0.3
CCTACTGGCCCAAGGTCATTGATCAGTCAAAGCA,-0.104,1.17,-0.998,-0.271,2.64,3.52,1.68,3.36,0.651,3.4,3.58,3.48,2.65,1.58,3.16,3.57,2.81,2.79
CCTAGCAGGCCAGTCTGGGTCACTCAAGGCTTGA,1.92,2.62,-1.53,-2.16,-0.0647,0.811,-0.718,1.45,-1.53,1.42,2.01,1.09,1.2,-0.216,1.05,3.14,0.462,-0.0969
CCTACTGGGCCATCAGGACATTGATATCAACGTT,3.58,3.83,0.0869,0.0679,0.687,-0.0432,-0.0909,0.486,0.102,0.235,0.152,0.263,0.554,-0.317,-0.395,1.41,1.27,0.257
GGAACGAGGGCATTCGTGTTGATAGCATGGCGAT,3.27,2.25,-0.566,-0.299,0.242,0.774,0.237,0.37,-0.471,1.62,0.43,0.848,1.23,3.26,0.575,0.978,-0.391,1.87
CAAACTAGGTCAACGGTCAAAGTCGAGCCAACCA,8.71,9.01,1.94,3.3,2.91,2.17,0.267,3.71,0.962,4.51,3.76,4.94,5.4,2.12,4.02,3.14,1.31,1
CCTACTGGGGCAAAGGTTACCATACTCAGTACGA,5.92,7.16,3.64,1.43,4.58,2.6,-0.144,4.19,-0.0268,2.6,2.27,3.72,1.99,0.241,3.86,1.85,-0.303,0.381
CCTTACGGGTCACTGACATGTTATAGCATTTGGA,3.55,4.1,1.46,0.945,1.83,3.22,0.262,4.06,1.38,4.06,3.05,4.89,4.58,2.2,5.13,2.61,0.312,1
ATCTGTAGGTAACAAGTTCAGTGAAAGAGAGGAC,2.85,2.64,1.31,0.975,1.16,1.58,0.906,1.16,0.818,1.63,2.16,1.44,1.42,0.851,0.902,1.26,0.755,2.46
TCTATTAGTTGAAGGGCAAACGACGAGTCCGTTT,2.81,0.694,0.606,0.592,1.18,1.25,1.12,1.22,1.02,1.72,1.26,0.673,0.64,1.79,1,0.493,0.286,1.91
TCTTGTAGATCAACAGGAGGCTAAGAAAGATCGA,1.2,0.746,0.507,0.151,-1.21,-0.24,-0.799,-0.313,-0.265,-0.249,-0.642,0.0636,-0.13,0.0884,-0.111,-0.56,-1.25,-0.893
TCTTGTAGATCAATCGAGGTTAAGAAAGTGCGCT,1.91,1.31,0.666,0.595,0.306,2.74,0.235,1.75,0.262,0.661,0.899,0.6,0.164,0.612,1.01,3.5,0.268,0.299
ATCTCTAGGTAAAAGTTCAGTGATTCCCGAGGAT,2.14,3.78,1.64,0.678,1.31,1.97,1.49,1.61,0.97,2.32,2.44,1.69,2.11,0.773,1.47,1.2,0.435,1.8
AGAATGAAGTTATACGTAGATCAGGGAAGAAAGT,-0.998,-0.385,1.2,0.896,-0.353,-0.161,0.326,-0.215,0.239,-0.131,-0.451,0.0716,0.29,-0.796,-0.0486,-0.563,-0.66,-0.183
TCTACTAGGTCAGTTGGTCAGCTAACGAGCTGCC,6.44,6.43,1.78,0.835,1.78,0.537,-0.418,0.904,0.501,3.46,2.91,2.74,3.58,1.19,1.24,1.28,0.622,0.162
AATATTAGTTGACTTAGGGCAACCGATACGACGC,0.114,0.435,1.41,0.654,0.835,0.143,0.976,0.751,1.92,0.721,0.918,0.615,0.87,0.532,0.76,1.44,0.572,0.87
CGAACTAGGTCATCCAGGAAAGTGAATACATTGA,8.18,8.5,3.43,1.05,1.98,1.58,0.128,2.49,0.697,3.96,2.85,4.03,4.93,2.23,3.11,2.77,0.863,1.12
TGTCAAAGTTCAAAGGTAAGGTAAGTATCCACAC,0.662,4.2,2.56,2.04,6.17,5.8,5.17,6.32,2.15,5.2,3.83,6.22,6.55,4.48,7.16,3.5,0.924,4.14
TTACCAAGGTGCAAGGTCGTTGATGCACGCCTTG,-0.0401,1.05,-0.472,-0.179,0.87,1.16,0.648,1.13,-0.653,1.22,1.21,0.66,0.411,1.33,1.54,1.62,0.68,2.9
ACTATTAGTTGAGACGAGGGAAACCGATAGGTTG,0.0625,-0.339,0.706,0.394,0.465,-0.464,-0.0777,0.0368,0.655,-0.193,-0.559,0.157,0.307,0.505,0.0988,0.35,-0.716,0.415
TTACCAAGGTGCAGGTCGTTGATCCCTCTGTAGA,-0.00827,0.492,-0.281,-1.32,-0.014,0.4,0.135,0.7,-0.516,0.624,0.634,0.0227,-0.225,0.43,0.481,0.675,0.0392,0.805
TAGAGTAGGTTAGGGGCATTCAGAATGGCGTCGA,2.77,3.28,1.38,0.566,1.85,1.08,1.72,0.913,1.66,1.81,1.72,1.16,0.918,0.0146,1.08,1.36,0.85,1.66
